Assay results as given in ChEMBL document CHEMBL1961873, “Compounds: GSK PKIS; Assays: Nanosyn kinase panel” (2012).

Experiments:
[1] = target: Fibroblast growth factor receptor 4 (Homo sapiens) (UniProt P22455); conditions: at 1 µM;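 further: reported figure is the averaged percent inhibition of FGFR4, from the GSK PKIS kinase screening panel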
[2] = target: Tyrosine-protein kinase Fgr (Homo sapiens) (UniProt P09769); conditions: at 0.1 µM
[3] = target: Tyrosine-protein kinase Fgr (Homo sapiens) (UniProt P09769); conditions: at 1 µM
[4] = target: Vascular endothelial growth factor receptor 1 (Homo sapiens) (UniProt P17948); conditions: at 0.1 µM
[5] = target: Vascular endothelial growth factor receptor 1 (Homo sapiens) (UniProt P17948); conditions: at 1 µM
[6] = target: Receptor-type tyrosine-protein kinase FLT3 (Homo sapiens) (UniProt P36888); conditions: at 0.1 µM
[7] = target: Receptor-type tyrosine-protein kinase FLT3 (Homo sapiens) (UniProt P36888); conditions: at 1 µM
[8] = tested on: T1, Receptor-type tyrosine-protein kinase FLT3 (Homo sapiens), P36888 [D835Y]; conditions: at 0.1 µM
T1 sequence (whole entry): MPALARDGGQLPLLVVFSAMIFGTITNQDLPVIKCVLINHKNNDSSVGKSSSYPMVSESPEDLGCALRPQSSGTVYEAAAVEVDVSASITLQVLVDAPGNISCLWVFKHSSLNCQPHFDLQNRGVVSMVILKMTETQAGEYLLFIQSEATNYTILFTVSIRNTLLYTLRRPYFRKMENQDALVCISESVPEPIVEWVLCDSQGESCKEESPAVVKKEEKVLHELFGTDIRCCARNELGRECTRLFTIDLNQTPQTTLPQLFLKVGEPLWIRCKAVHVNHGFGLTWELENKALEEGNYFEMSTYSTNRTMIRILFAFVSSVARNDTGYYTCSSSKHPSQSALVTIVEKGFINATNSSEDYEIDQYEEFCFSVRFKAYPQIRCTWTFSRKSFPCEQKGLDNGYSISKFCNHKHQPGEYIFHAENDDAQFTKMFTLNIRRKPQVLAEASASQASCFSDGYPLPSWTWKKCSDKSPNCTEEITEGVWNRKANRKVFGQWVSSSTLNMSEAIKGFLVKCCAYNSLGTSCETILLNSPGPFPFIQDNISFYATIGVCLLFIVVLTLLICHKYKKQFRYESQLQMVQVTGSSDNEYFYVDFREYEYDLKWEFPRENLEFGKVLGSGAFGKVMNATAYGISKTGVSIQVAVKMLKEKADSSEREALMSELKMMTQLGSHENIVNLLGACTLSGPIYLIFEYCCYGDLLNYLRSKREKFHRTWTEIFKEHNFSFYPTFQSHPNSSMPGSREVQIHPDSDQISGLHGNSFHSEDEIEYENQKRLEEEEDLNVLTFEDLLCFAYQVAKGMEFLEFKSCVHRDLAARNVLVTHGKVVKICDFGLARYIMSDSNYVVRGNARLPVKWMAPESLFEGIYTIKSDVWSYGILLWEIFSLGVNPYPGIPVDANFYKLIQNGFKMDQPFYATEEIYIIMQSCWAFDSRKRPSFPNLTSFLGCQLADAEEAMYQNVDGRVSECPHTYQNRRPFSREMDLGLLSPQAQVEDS

[9] = target: Non-receptor tyrosine-protein kinase TYK2 (Homo sapiens) (UniProt P29597); conditions: at 1 µM;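 further: values are mean percent inhibition of TYK2 kinase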
[10] = target: T2, Tyrosine-protein kinase receptor TYRO3 (Homo sapiens) (UniProt Q06418); conditions: at 0.1 µM
T2 sequence (whole entry): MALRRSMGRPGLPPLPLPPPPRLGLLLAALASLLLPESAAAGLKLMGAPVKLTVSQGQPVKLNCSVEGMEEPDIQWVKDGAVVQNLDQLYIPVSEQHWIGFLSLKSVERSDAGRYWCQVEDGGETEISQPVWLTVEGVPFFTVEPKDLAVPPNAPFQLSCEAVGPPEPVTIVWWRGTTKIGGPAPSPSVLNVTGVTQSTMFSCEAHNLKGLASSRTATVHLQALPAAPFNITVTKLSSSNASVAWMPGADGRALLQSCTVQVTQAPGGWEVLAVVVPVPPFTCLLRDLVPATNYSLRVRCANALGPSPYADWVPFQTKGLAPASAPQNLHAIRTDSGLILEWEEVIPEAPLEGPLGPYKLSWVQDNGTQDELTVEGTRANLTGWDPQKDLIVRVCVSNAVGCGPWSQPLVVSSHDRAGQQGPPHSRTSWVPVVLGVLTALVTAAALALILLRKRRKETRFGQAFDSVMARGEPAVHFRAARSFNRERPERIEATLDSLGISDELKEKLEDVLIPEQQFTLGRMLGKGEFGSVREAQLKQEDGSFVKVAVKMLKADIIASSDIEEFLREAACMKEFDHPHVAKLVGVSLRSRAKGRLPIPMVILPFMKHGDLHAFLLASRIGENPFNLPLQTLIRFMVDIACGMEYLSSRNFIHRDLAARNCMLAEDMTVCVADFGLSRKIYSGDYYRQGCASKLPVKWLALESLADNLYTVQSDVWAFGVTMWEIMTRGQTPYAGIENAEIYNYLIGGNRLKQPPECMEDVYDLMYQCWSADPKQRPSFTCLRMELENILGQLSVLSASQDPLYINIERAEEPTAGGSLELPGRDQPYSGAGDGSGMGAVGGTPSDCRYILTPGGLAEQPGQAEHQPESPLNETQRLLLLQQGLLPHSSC

[11] = target: T2, Tyrosine-protein kinase receptor TYRO3 (Homo sapiens); conditions: at 1 µM
[12] = target: Tyrosine-protein kinase Yes (Homo sapiens) (UniProt P07947); conditions: at 0.1 µM
[13] = target: Tyrosine-protein kinase Yes (Homo sapiens) (UniProt P07947); conditions: at 1 µM
[14] = target: T3, Tyrosine-protein kinase ZAP-70 (Homo sapiens) (UniProt P43403); conditions: at 0.1 µM
T3 sequence (whole entry): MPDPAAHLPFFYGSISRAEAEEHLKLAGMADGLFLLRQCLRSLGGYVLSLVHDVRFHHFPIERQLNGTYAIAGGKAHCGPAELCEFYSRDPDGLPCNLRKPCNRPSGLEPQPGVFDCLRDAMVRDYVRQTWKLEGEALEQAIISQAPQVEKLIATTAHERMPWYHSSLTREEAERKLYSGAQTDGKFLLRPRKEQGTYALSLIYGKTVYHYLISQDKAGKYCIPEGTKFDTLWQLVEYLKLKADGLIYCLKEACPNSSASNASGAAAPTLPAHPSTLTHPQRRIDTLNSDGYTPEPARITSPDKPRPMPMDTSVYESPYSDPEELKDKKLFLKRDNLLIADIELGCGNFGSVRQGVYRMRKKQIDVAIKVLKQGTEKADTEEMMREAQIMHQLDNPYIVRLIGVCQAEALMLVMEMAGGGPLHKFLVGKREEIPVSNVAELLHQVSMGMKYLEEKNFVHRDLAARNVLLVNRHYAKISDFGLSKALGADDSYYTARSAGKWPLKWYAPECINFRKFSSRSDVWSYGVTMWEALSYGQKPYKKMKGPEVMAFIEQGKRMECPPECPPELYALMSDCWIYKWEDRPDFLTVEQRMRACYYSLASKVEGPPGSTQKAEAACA

[15] = target: T3, Tyrosine-protein kinase ZAP-70 (Homo sapiens); conditions: at 1 µM
[16] = target: Serine/threonine-protein kinase B-raf (Homo sapiens) (UniProt P15056); conditions: at 0.1 µM
[17] = target: Serine/threonine-protein kinase B-raf (Homo sapiens) (UniProt P15056); conditions: at 1 µM
[18] = tested on: Serine/threonine-protein kinase B-raf (Homo sapiens), P15056 [V600E]; conditions: at 0.1 µM
[19] = tested on: Serine/threonine-protein kinase B-raf (Homo sapiens), P15056 [V600E]; conditions: at 1 µM
[20] = target: RAF proto-oncogene serine/threonine-protein kinase (Homo sapiens) (UniProt P04049); conditions: at 0.1 µM;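 further: values are mean CRAF kinase inhibition from profiling of the GSK Published Kinase Inhibitor Set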
Sequence of RAF proto-oncogene serine/threonine-protein kinase (Homo sapiens) (P04049 whole entry): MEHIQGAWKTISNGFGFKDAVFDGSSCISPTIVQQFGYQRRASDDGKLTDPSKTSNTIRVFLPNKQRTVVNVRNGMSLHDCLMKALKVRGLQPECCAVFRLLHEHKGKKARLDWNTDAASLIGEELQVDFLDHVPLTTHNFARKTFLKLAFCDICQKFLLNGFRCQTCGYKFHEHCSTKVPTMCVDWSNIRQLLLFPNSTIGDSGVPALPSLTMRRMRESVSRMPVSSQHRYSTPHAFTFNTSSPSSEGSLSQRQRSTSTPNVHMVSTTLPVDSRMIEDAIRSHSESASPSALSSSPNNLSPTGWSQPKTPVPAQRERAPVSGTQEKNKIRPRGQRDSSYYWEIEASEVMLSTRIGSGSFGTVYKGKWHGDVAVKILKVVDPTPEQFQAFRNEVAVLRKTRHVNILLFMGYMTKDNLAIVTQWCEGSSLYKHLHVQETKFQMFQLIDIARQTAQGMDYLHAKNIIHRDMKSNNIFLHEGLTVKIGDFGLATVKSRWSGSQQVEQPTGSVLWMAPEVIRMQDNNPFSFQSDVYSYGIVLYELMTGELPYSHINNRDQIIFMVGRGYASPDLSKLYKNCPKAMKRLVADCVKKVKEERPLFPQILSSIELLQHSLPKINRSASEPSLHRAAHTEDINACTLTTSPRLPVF

Sequence of Serine/threonine-protein kinase B-raf (Homo sapiens), P15056 [V600E] (P15056 whole entry V600E): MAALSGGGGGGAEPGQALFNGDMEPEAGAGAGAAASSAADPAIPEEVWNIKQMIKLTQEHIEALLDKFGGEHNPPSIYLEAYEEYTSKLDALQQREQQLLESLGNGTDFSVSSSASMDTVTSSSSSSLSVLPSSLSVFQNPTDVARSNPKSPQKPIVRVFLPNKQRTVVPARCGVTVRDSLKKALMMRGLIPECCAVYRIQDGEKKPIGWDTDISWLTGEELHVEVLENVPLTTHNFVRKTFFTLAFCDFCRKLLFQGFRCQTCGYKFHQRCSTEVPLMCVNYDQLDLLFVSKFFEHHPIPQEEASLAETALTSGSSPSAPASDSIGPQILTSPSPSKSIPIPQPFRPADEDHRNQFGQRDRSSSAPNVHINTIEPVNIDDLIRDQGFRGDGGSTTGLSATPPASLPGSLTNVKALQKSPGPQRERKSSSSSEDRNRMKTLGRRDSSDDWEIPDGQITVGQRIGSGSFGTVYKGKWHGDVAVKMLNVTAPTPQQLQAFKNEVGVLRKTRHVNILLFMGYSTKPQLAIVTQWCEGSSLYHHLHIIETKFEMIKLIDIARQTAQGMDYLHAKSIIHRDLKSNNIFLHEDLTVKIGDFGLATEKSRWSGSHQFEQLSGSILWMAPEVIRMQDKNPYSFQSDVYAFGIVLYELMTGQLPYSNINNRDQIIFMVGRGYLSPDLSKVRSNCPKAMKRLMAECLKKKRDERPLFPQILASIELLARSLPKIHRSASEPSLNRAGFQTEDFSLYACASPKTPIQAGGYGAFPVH
Sequence of Tyrosine-protein kinase Yes (Homo sapiens) (P07947 2-543 limits assumed): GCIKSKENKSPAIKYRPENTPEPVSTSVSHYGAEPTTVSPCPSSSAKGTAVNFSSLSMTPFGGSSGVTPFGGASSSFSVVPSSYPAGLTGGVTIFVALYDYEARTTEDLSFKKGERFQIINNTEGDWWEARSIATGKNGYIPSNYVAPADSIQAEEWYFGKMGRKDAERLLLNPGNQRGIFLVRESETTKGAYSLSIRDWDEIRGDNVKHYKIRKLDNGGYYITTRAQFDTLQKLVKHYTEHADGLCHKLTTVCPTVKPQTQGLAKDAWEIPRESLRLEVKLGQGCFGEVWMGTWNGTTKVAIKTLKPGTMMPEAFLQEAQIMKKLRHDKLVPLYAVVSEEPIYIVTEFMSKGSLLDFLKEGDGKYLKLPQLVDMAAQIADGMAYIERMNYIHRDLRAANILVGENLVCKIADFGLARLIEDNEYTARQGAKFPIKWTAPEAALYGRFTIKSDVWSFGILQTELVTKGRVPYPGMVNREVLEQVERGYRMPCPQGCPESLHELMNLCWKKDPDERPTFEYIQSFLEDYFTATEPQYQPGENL
Sequence of Fibroblast growth factor receptor 4 (Homo sapiens) (P22455 22-802 limits assumed): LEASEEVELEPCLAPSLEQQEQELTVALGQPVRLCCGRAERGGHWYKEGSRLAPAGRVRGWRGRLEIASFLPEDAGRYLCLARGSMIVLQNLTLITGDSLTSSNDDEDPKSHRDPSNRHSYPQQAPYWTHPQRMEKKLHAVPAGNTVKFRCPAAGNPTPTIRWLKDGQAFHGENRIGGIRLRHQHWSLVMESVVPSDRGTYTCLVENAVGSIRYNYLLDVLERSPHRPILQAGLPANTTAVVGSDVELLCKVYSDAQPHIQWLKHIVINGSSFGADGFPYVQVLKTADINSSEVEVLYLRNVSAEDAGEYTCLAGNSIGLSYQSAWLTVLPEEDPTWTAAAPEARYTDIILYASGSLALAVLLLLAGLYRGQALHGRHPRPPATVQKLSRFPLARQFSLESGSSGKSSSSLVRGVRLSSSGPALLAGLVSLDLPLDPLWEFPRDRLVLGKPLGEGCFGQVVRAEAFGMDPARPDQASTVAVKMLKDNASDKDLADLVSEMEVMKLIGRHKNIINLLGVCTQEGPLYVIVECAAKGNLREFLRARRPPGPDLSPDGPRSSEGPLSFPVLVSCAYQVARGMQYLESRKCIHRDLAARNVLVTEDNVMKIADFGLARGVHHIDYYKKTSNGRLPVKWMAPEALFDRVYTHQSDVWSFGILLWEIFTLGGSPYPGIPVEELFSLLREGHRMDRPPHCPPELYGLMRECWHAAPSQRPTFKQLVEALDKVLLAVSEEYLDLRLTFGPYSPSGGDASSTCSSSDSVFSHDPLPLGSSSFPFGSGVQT
Sequence of Tyrosine-protein kinase Fgr (Homo sapiens) (P09769 2-529 limits assumed): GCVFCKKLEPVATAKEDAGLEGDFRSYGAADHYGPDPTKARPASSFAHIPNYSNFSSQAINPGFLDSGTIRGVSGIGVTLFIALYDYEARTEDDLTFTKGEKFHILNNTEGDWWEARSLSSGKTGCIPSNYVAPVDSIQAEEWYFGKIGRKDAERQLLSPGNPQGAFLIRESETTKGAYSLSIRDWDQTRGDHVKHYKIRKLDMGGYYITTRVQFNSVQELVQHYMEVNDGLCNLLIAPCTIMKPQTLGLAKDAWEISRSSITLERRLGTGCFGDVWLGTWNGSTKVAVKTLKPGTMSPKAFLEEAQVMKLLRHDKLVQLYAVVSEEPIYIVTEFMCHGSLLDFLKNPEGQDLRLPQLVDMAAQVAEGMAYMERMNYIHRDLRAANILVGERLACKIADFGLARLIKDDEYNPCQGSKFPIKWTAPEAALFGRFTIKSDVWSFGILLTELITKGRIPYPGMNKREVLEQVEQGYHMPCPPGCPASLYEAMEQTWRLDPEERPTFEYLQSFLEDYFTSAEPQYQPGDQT
Sequence of Non-receptor tyrosine-protein kinase TYK2 (Homo sapiens) (P29597 whole entry): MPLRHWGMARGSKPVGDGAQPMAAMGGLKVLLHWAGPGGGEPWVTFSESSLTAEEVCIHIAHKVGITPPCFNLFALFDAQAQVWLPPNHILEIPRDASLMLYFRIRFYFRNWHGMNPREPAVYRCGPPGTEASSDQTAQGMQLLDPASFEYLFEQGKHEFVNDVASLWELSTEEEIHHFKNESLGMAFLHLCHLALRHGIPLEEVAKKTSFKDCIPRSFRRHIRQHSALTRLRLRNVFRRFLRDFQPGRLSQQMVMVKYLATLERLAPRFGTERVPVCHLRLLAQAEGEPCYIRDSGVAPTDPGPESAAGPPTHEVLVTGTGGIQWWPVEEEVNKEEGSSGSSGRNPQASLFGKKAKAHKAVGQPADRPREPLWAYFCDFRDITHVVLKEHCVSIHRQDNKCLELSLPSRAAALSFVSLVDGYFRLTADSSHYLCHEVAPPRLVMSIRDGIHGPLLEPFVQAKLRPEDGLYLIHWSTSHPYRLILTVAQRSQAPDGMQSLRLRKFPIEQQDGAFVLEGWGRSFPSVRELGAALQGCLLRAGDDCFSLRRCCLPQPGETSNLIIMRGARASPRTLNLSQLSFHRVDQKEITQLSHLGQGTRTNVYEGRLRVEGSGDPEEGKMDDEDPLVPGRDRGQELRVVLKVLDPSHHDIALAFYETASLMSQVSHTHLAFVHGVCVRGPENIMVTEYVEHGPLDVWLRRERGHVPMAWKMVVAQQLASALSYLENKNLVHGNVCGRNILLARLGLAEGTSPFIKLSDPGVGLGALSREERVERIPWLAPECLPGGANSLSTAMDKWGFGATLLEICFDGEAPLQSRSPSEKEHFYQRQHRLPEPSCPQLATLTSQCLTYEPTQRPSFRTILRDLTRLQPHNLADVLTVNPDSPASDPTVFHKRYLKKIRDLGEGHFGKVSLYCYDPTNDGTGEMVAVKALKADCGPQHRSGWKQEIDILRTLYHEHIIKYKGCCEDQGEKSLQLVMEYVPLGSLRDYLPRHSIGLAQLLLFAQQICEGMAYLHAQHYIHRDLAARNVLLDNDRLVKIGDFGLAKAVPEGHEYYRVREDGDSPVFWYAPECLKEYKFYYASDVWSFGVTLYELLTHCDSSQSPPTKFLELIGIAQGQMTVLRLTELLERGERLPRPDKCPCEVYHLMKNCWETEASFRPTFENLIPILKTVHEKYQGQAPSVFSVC
Sequence of Serine/threonine-protein kinase B-raf (Homo sapiens) (P15056 whole entry): as the sequence (P15056 whole entry V600E) above, with E600V counted along it

Row | Structure (SMILES) | inhibition [1] | inhibition [2] | inhibition [3] | inhibition [4] | inhibition [5] | inhibition [6] | inhibition [7] | inhibition [8] | inhibition [9] | inhibition [10] | inhibition [11] | inhibition [12] | inhibition [13] | inhibition [14] | inhibition [15] | inhibition [16] | inhibition [17] | inhibition [18] | inhibition [19] | inhibition [20]
1 | O=C1Nc2ccccc2/C1=C/Nc1ccc(-n2cncn2)cc1 | 2.81% | 4.93% | 12.8% | 4.03% | 24.1% | 12.5% | 53.7% | 16.4% | 12.3% | 3.19% | 10.2% | 3.29% | 15.7% | 4.53% | 7.33% | 6.1% | 6.87% | 7.05% | 6.86% | 15.1%
2 | c1ccc(-c2n[nH]cc2-c2ccnc(-c3ccc(OCCN4CCOCC4)cc3)c2)nc1 | 4.93% | 4.14% | 6.86% | 3.88% | 15.6% | -2.01% | 1.37% | -0.15% | 1.87% | -0.18% | -0.82% | -1.99% | 2.34% | 5% | 0.13% | -2.91% | -2.83% | -4.04% | -1.12% | -0.28%
3 | NC(=O)c1cc(-c2ccc(F)cc2)cc(-c2ccncc2)c1N | -0.36% | 5.32% | 3.24% | 0.41% | 0.85% | 3.14% | 2.01% | -6.54% | -2.58% | 4.68% | 3.84% | 3.3% | 8.03% | 3.36% | 4.08% | 6.39% | 7.79% | 7.49% | 7.36% | 0.54%
4 | NC(=O)c1cc(-c2ccncc2)cc(-c2ccccc2)c1N | 1.49% | 6.05% | 27% | 1.74% | 5.65% | -1.2% | 4.55% | -0.35% | -2.55% | 2.62% | 3.61% | 7.5% | 36% | 4.11% | 29% | 8.42% | 8.98% | 8.18% | 8.65% | 1.06%
5 | Fc1ccc(-c2nc3n(c2-c2ccncc2)CCS3)cc1 | -1.43% | 3.23% | 5.64% | 0.95% | 4.64% | 2.5% | 4.49% | 4.1% | -3.88% | 2.21% | 2.33% | 3.03% | 7.29% | -2.56% | -1.24% | 5.8% | 7.17% | 5.81% | 5.73% | 1.81%
6 | c1ccc(Oc2ccc(Nc3ncc(-c4ccccc4)o3)cc2)cc1 | 3.31% | 1.2% | 4.81% | 1.53% | 4.46% | 2.44% | 13.3% | 0.51% | -0.96% | 2.18% | 1.97% | 0.58% | -0.25% | 1.43% | 0.91% | 1.29% | 1.47% | 2.23% | 1.97% | 0.01%
7 | Fc1ccc(-c2c(-c3ccncc3)nc3n2CCS3)cc1 | 0.11% | 2.37% | 2.64% | 0.25% | 1.28% | 0.81% | 1.71% | -1.87% | 0.83% | 1.94% | 1.69% | 2.78% | 5.33% | 0.51% | -2.36% | 4.16% | 4.3% | 3.07% | 4.28% | 2.08%
8 | O=C(Nc1ccc(Oc2ccc3[nH]c(NC(=O)c4ccccc4)nc3c2)cc1)Nc1cc(C(F)(F)F)ccc1F | 0.83% | 9.57% | 7.53% | 5.53% | 39.3% | 6.63% | 53.4% | -0.18% | -0.97% | 2.33% | 16.8% | 1.01% | 7.23% | -1.74% | 1.65% | 4.48% | 33.4% | 5.24% | 42.7% | -3.16%
9 | CS(=O)(=O)CCNCc1ccc(-c2ccc3ncnc(Nc4ccc(OCc5ccccc5)c(Br)c4)c3c2)o1 | -1.47% | 4.84% | 10.8% | -0.47% | 2.16% | 4.34% | 1.3% | -8.89% | -4.08% | 2.52% | 2.72% | 4.45% | 20.7% | -2.48% | -1.83% | 4.73% | 4.32% | 3.23% | 2.38% | 3.26%
10 | COc1cc(Nc2ncc(-c3ccccc3)o2)cc(OC)c1OC | 1.36% | 3.9% | 29.4% | 8.63% |  | 61.7% | 90.8% | 14.2% | 6.55% | -1.23% | 1.3% | 11.5% | 46.6% | -2.95% | 0.62% | -1.68% | -1.94% | -1.66% | -1.09% | -3.29%
11 | CCS(=O)(=O)c1ccc(OC)c(Nc2ncc(-c3ccccc3Cl)o2)c1 | 4.03% | 3.37% | 17% | 3.73% | 13.8% | 2.1% | 21.1% | 7.14% | -1.06% | 5.33% | 42.6% | 8.95% | 39.3% | 2.78% | -0.17% | 0.55% | 0.2% | 0.25% | 0.86% | 0.78%
12 | Nc1nccc(-c2c(-c3ccc(F)cc3)ncn2C2CCC(O)CC2)n1 (centres undefined) | 0.55% | 1.87% | 16.5% | 0.09% | 1.16% | 1.8% | -0.14% | 3.94% | 0.09% | 0.62% | 2.9% | 5.1% | 40% | -8.32% | 1.54% | -2.22% | -1.06% | -3.35% | -2.66% | -4.81%
13 | CS(=O)(=O)CCNCc1cc(-c2cc3c(Nc4ccc(OCc5cccc(F)c5)c(Cl)c4)ncnc3s2)cs1 | 1.36% | 2.51% | 4.32% | 0.1% | 0.78% | 2.69% | 6.93% | -4.23% | -4% | 2.21% | 4.28% | 3.05% | 6.33% | 2.63% | 1.06% | 6.76% | 9.8% | 4.4% | 5.09% | 2.35%
